In PubChem BioAssay (NCI):
Compounds without any hit were thinned out: in the full panel of roughly 83,000, 20% have a hit.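 48-hour exposure, single concentration, 96-well plates; percent growth endpoint where 0 means no net growth. Active: below 10.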 The source made the active and inactive calls.

How the values were obtained:
Assay in all cases: NCI-60 one-dose screen, 48 h (100 = growth as untreated, 0 = no growth, -100 = all killed)
Conditions in all cases: 10 µM unless noted
SR leukemia = test system: SR leukemia
RPMI-8226 leukemia = test system: RPMI-8226 leukemia
OVCAR-8 ovarian = test system: OVCAR-8 ovarian
OVCAR-5 ovarian = test system: OVCAR-5 ovarian
OVCAR-4 ovarian = test system: OVCAR-4 ovarian
SK-OV-3 ovarian = test system: SK-OV-3 ovarian
IGROV1 ovarian = test system: IGROV1 ovarian
OVCAR-3 ovarian = test system: OVCAR-3 ovarian
HS 578T breast = test system: HS 578T breast
NCI/ADR-RES ovarian = test system: NCI/ADR-RES ovarian
T-47D breast = test system: T-47D breast
MDA-MB-435 melanoma = test system: MDA-MB-435 melanoma
SW-620 colon = test system: SW-620 colon
MCF7 breast = test system: MCF7 breast
HCT-116 colon = test system: HCT-116 colon
HCC-2998 colon = test system: HCC-2998 colon
KM12 colon = test system: KM12 colon
MDA-MB-468 breast = test system: MDA-MB-468 breast
BT-549 breast = test system: BT-549 breast

Measured: growth

ClC(Cn1ncc2c(Nc3cccc(Br)c3)nc(SCCN3CCOCC3)nc21)c1ccc(Br)cc1 (stereo unspecified)
inactive: OVCAR-8 ovarian 10.2% | OVCAR-5 ovarian 18.1% | OVCAR-4 ovarian 34.6% | SK-OV-3 ovarian 19.4% | IGROV1 ovarian 28.3% | OVCAR-3 ovarian 33.2%
active: SR leukemia -26.7% | RPMI-8226 leukemia 1.13% | HS 578T breast -19.9% | NCI/ADR-RES ovarian 0.769% | T-47D breast -2.99% | MDA-MB-435 melanoma -4.97% | SW-620 colon -32.1% | MCF7 breast -5.44% | HCT-116 colon 6.22% | HCC-2998 colon 3.46% | KM12 colon -20% | MDA-MB-468 breast -18%

O=C1/C(=C/C=C/c2ccco2)SC(=S)N1CC(=S)C1C=CS(=O)(=O)C1 (stereo unspecified)
active: MDA-MB-468 breast -16.5%
inactive: SR leukemia 39% | RPMI-8226 leukemia 63.9% | OVCAR-8 ovarian 97.1% | OVCAR-5 ovarian 100% | OVCAR-4 ovarian 96.1% | SK-OV-3 ovarian 105% | IGROV1 ovarian 92.7% | OVCAR-3 ovarian 65.9% | HS 578T breast 109% | NCI/ADR-RES ovarian 95.8% | T-47D breast 80.2% | MDA-MB-435 melanoma 96.7% | SW-620 colon 76.9% | MCF7 breast 27.9% | HCT-116 colon 83.4% | HCC-2998 colon 103% | KM12 colon 89.4%

COc1cc(C=O)ccc1OC(=O)c1cc(-c2ccc(C)cc2)n(-c2ccc(S(C)(=O)=O)cc2)n1
inactive: SR leukemia 121% | RPMI-8226 leukemia 94.7% | OVCAR-8 ovarian 105% | OVCAR-5 ovarian 109% | OVCAR-4 ovarian 105% | SK-OV-3 ovarian 107% | IGROV1 ovarian 111% | OVCAR-3 ovarian 119% | HS 578T breast 116% | NCI/ADR-RES ovarian 107% | T-47D breast 105% | MDA-MB-435 melanoma 104% | SW-620 colon 124% | MCF7 breast 88.4% | HCT-116 colon 98.7% | HCC-2998 colon 118% | KM12 colon 104% | MDA-MB-468 breast 124%

Cc1cccc(C)c1Nc1nnc(-c2c[nH]c3ccccc23)o1
inactive: SR leukemia 91.5% | RPMI-8226 leukemia 86% | OVCAR-8 ovarian 101% | OVCAR-5 ovarian 103% | OVCAR-4 ovarian 102% | SK-OV-3 ovarian 76.9% | IGROV1 ovarian 89% | OVCAR-3 ovarian 121% | HS 578T breast 95.9% | NCI/ADR-RES ovarian 94.9% | T-47D breast 87.1% | MDA-MB-435 melanoma 103% | MCF7 breast 83.4% | HCT-116 colon 100% | HCC-2998 colon 119% | KM12 colon 102% | MDA-MB-468 breast 93.2%

COC(=O)c1cc(C(=O)CBr)n2c1ccc1c3ccccc3ccc12
active: SR leukemia 2.25% | MCF7 breast 6.75%
inactive: RPMI-8226 leukemia 38.7% | OVCAR-8 ovarian 31.3% | OVCAR-5 ovarian 72.8% | OVCAR-4 ovarian 101% | SK-OV-3 ovarian 62% | IGROV1 ovarian 33.5% | OVCAR-3 ovarian 103% | HS 578T breast 61% | NCI/ADR-RES ovarian 57.4% | T-47D breast 57.7% | MDA-MB-435 melanoma 74.9% | SW-620 colon 55.4% | HCT-116 colon 35.6% | HCC-2998 colon 62.5% | KM12 colon 84% | MDA-MB-468 breast 48.8%

CCN1CCN(Cc2ccc(C(=O)Nc3cccc(Nc4ccc5c(OC)cccc5n4)c3)cc2C(F)(F)F)CC1
active: SR leukemia -35.1% | RPMI-8226 leukemia -34.8% | OVCAR-8 ovarian -66.1% | OVCAR-5 ovarian -91.9% | OVCAR-4 ovarian -53.1% | SK-OV-3 ovarian -8.33% | IGROV1 ovarian -83.6% | OVCAR-3 ovarian 4.54% | HS 578T breast -16.4% | NCI/ADR-RES ovarian -81% | BT-549 breast -94% | MDA-MB-435 melanoma -94.9% | SW-620 colon 7.01% | MCF7 breast -89.1% | HCT-116 colon -56.4% | HCC-2998 colon -94% | KM12 colon -37.6% | MDA-MB-468 breast -94.7%

O=C(NNC(=S)NC(=O)c1ccccc1)c1ccc(OCc2nc3ccc(Cl)cc3[nH]2)cc1
inactive: OVCAR-4 ovarian 16.3% | OVCAR-3 ovarian 10.5% | T-47D breast 10.2% | SW-620 colon 19.8%
active: SR leukemia 0.144% | RPMI-8226 leukemia 5.01% | OVCAR-8 ovarian -9.91% | OVCAR-5 ovarian -43.7% | SK-OV-3 ovarian -17.5% | IGROV1 ovarian -46.5% | HS 578T breast 3.54% | NCI/ADR-RES ovarian -25.3% | MDA-MB-435 melanoma -51.2% | MCF7 breast 3.67% | HCT-116 colon -34.6% | HCC-2998 colon -80.3% | KM12 colon -3.11% | MDA-MB-468 breast -41%

Cc1ccc2nc(SCc3ccccc3F)n(-c3ccccc3)c(=O)c2c1
inactive: SR leukemia 109% | RPMI-8226 leukemia 93.4% | OVCAR-8 ovarian 100% | OVCAR-5 ovarian 116% | OVCAR-4 ovarian 98.9% | SK-OV-3 ovarian 118% | IGROV1 ovarian 105% | OVCAR-3 ovarian 115% | HS 578T breast 96.3% | NCI/ADR-RES ovarian 89% | T-47D breast 81.4% | MDA-MB-435 melanoma 111% | SW-620 colon 104% | MCF7 breast 89.2% | HCT-116 colon 68.2% | HCC-2998 colon 109% | KM12 colon 93.7% | MDA-MB-468 breast 89.3%

N#Cc1ccc(C(=O)NNC(=O)CSc2nc3sc4c(c3c(=O)n2-c2ccc(Cl)cc2)CCCC4)cc1
inactive: SR leukemia 47.6% | RPMI-8226 leukemia 54.6% | OVCAR-8 ovarian 34.4% | OVCAR-5 ovarian 31.9% | OVCAR-4 ovarian 73.8% | SK-OV-3 ovarian 72.7% | IGROV1 ovarian 30.7% | OVCAR-3 ovarian 91.8% | HS 578T breast 59.4% | NCI/ADR-RES ovarian 67.3% | T-47D breast 58.6% | MDA-MB-435 melanoma 63.7% | MCF7 breast 63% | HCT-116 colon 37.5% | HCC-2998 colon 96.1% | KM12 colon 91.2% | MDA-MB-468 breast 92%

NCCCCn1c(SCCc2c[nH]c3ccccc23)nnc1-c1ccc2ccccc2n1
inactive: OVCAR-5 ovarian 26% | SK-OV-3 ovarian 22.3% | OVCAR-3 ovarian 10.4% | NCI/ADR-RES ovarian 62.3%
active: SR leukemia -19.7% | RPMI-8226 leukemia -50.3% | OVCAR-8 ovarian -9.11% | OVCAR-4 ovarian -11.1% | IGROV1 ovarian 3.95% | HS 578T breast -25.4% | T-47D breast -63.4% | MDA-MB-435 melanoma -75% | SW-620 colon -73.1% | MCF7 breast -88.8% | HCT-116 colon -94.1% | HCC-2998 colon -90.2% | MDA-MB-468 breast -87.1%

Cn1cc(Nc2ncnc(-c3ccc(N4CCCC4)c(C#N)c3)n2)cn1
inactive: SR leukemia 28.7% | RPMI-8226 leukemia 83.9% | OVCAR-8 ovarian 84.4% | OVCAR-5 ovarian 85.4% | OVCAR-4 ovarian 78.9% | SK-OV-3 ovarian 76.4% | IGROV1 ovarian 51.7% | OVCAR-3 ovarian 81.6% | HS 578T breast 41.3% | NCI/ADR-RES ovarian 67.3% | BT-549 breast 76.1% | SW-620 colon 57.6% | MCF7 breast 66.5% | HCT-116 colon 51.2% | HCC-2998 colon 68.6% | KM12 colon 55.2% | MDA-MB-468 breast 16.7%
active: MDA-MB-435 melanoma 8.16%

Nc1cc(-c2c[nH]c3ccc(F)cc23)nc2cc(-c3c[nH]c4ccccc34)nn12
active: RPMI-8226 leukemia -1.51% | OVCAR-8 ovarian 4.46% | OVCAR-5 ovarian 1.01% | MDA-MB-435 melanoma 4.81% | SW-620 colon -66.1% | MCF7 breast -22.9% | HCT-116 colon -41.8% | HCC-2998 colon -59.2% | KM12 colon -54.1% | MDA-MB-468 breast -18.9%
inactive: SR leukemia 15.4% | OVCAR-4 ovarian 47.8% | SK-OV-3 ovarian 18.5% | IGROV1 ovarian 16.2% | OVCAR-3 ovarian 28.8% | HS 578T breast 20.7% | NCI/ADR-RES ovarian 10.7% | T-47D breast 18.3%

O=C(OCCOCCO)N(c1cccc(Br)c1)c1nc(SCCN2CCOCC2)nc2c1cnn2CC(Cl)c1ccc(Br)cc1 (stereo unspecified)
inactive: OVCAR-8 ovarian 19.6% | OVCAR-5 ovarian 34.7% | OVCAR-4 ovarian 23.5% | SK-OV-3 ovarian 25.3% | IGROV1 ovarian 31.8% | OVCAR-3 ovarian 20% | NCI/ADR-RES ovarian 12.3% | T-47D breast 13.6% | SW-620 colon 17.8% | HCT-116 colon 10.8% | HCC-2998 colon 12%
active: SR leukemia -27.8% | RPMI-8226 leukemia -25.7% | HS 578T breast -2.13% | MDA-MB-435 melanoma 9.72% | MCF7 breast 4.77% | KM12 colon -8.97% | MDA-MB-468 breast -2.54%

CN(C)c1nc(NCCNS(=O)(=O)c2ccc(C(=O)/C=C/c3ccc(F)cc3)cc2)nc(N2CCOCC2)n1
inactive: OVCAR-8 ovarian 42.3% | OVCAR-5 ovarian 96% | OVCAR-4 ovarian 64.5% | SK-OV-3 ovarian 82.5% | OVCAR-3 ovarian 64.1% | HS 578T breast 73.5% | NCI/ADR-RES ovarian 49.3% | T-47D breast 35.4% | MCF7 breast 17.8%
active: SR leukemia -25.7% | RPMI-8226 leukemia -28.4% | IGROV1 ovarian -44.9% | MDA-MB-435 melanoma 3.15% | HCT-116 colon -96% | HCC-2998 colon -96.5% | KM12 colon -42.5% | MDA-MB-468 breast -36.6%

Fc1cccc(CNc2nc(SCCN3CCOCC3)nc3c2cnn3CC(Cl)c2ccc(Br)cc2)c1 (stereo unspecified)
inactive: OVCAR-8 ovarian 32.6% | OVCAR-5 ovarian 59.9% | OVCAR-4 ovarian 27.3% | SK-OV-3 ovarian 51.3% | IGROV1 ovarian 52.2% | OVCAR-3 ovarian 49.7% | HS 578T breast 19.2% | NCI/ADR-RES ovarian 23% | MDA-MB-435 melanoma 10.6% | HCT-116 colon 18.4% | HCC-2998 colon 12.2%
active: SR leukemia -18.1% | RPMI-8226 leukemia 2.98% | T-47D breast 1.04% | SW-620 colon -38.2% | MCF7 breast 7.42% | KM12 colon 8.48% | MDA-MB-468 breast 3.38%

COc1ccc2[nH]c(=O)c(CSc3ccccc3Nc3nccc(-c4ccc(C(F)(F)F)cc4)n3)cc2c1
inactive: OVCAR-8 ovarian 32.4% | OVCAR-5 ovarian 75.9% | OVCAR-4 ovarian 39.2% | SK-OV-3 ovarian 81.7% | IGROV1 ovarian 59.8% | OVCAR-3 ovarian 22.1% | HS 578T breast 42.5% | NCI/ADR-RES ovarian 10.5% | MDA-MB-435 melanoma 32.3% | SW-620 colon 17.5% | HCC-2998 colon 18.8% | KM12 colon 29.2%
active: SR leukemia -16.8% | RPMI-8226 leukemia 4.65% | BT-549 breast -10.4% | MCF7 breast -17.5% | HCT-116 colon -8.91%

COc1cc(C2CC(c3ccc(Cl)cc3)=Nc3c(N)nc(N)nc3N2)ccc1Oc1nc(Nc2ccc(F)cc2)nc(N(C)C)n1 (stereo unspecified)
inactive: RPMI-8226 leukemia 15% | OVCAR-8 ovarian 65% | OVCAR-5 ovarian 96.6% | OVCAR-4 ovarian 29% | SK-OV-3 ovarian 79.3% | IGROV1 ovarian 34% | OVCAR-3 ovarian 65% | HS 578T breast 54% | NCI/ADR-RES ovarian 41.4% | T-47D breast 71.3% | MDA-MB-435 melanoma 44% | SW-620 colon 35.5% | KM12 colon 32%
active: SR leukemia -47.5% | MCF7 breast 2.22% | HCT-116 colon -5.37% | HCC-2998 colon -3.35% | MDA-MB-468 breast -22.4%
